Data taken from publication PMC7862700, “An all-to-all approach to the identification of sequence-specific readers for epigenetic DNA modifications on cytosine”.

Columns and labels:
Experiment in all cases: DAPPL (digital affinity profiling via proximity ligation, sequencing); 10 mM Tris-HCl pH 7.5, 50 mM NaCl, 1 mM DTT, 4% glycerol, room temperature, 30 min; GST-TFs on glutathione beads, 16-mer random dsDNA library, 0.1% formaldehyde crosslink after washing; high values mean tight binding
Conditions in all cases: protein: recombinant; tags: N-terminal GST; dsDNA, one strand shown
[1] = target: T1, FLI1 (Homo sapiens, UniProt Q01543 1-452)
T1 sequence: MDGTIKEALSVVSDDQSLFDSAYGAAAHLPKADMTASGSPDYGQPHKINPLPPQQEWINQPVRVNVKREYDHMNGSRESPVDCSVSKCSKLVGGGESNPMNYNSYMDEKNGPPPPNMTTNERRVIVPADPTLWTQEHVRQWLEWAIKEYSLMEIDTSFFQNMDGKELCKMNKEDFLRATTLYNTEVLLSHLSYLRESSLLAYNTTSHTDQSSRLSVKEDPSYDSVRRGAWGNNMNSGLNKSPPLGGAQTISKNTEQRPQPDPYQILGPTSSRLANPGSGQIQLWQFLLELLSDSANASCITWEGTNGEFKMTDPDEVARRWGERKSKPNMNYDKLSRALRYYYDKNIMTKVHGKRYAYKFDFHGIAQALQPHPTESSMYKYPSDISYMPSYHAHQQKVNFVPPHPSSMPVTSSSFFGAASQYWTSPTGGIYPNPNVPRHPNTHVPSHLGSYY
Summary of the method: (§1)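 Beads coated with glutathione captured GST-fused human transcription factors that had been expressed in yeast, and the factors were then given DNA barcodes and pooled with a tag-only sample. The pools were incubated with 200 nmole of a random double-stranded 16-mer DNA library in Tris/NaCl/DTT/glycerol buffer for 30 min at room temperature, washed, crosslinked with 0.1% formaldehyde and proximity-ligated with BsaI/T4 ligase at 37 °C for 1 h. PCR amplification and Illumina NextSeq500 sequencing came last. Binding signal is each hexamer's read frequency for a factor divided by its frequency for the tag-only sample.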

[2] = target: T2, ELK1 (Homo sapiens, UniProt P19419 1-428)
T2 sequence: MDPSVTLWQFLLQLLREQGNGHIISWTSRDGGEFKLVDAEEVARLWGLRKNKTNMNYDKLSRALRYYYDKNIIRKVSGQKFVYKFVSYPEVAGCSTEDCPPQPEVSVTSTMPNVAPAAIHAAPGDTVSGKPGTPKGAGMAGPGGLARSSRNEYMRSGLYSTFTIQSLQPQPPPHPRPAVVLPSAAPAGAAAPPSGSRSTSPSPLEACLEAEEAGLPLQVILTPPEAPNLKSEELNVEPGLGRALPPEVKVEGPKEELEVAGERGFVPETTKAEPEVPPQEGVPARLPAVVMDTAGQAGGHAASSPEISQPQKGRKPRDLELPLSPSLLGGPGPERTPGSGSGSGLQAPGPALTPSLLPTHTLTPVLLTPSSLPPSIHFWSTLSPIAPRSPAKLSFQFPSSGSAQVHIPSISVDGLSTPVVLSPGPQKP
Summary of the method: as §1

[3] = target: T3, GABPA (Homo sapiens, UniProt Q06546 1-454)
T3 sequence: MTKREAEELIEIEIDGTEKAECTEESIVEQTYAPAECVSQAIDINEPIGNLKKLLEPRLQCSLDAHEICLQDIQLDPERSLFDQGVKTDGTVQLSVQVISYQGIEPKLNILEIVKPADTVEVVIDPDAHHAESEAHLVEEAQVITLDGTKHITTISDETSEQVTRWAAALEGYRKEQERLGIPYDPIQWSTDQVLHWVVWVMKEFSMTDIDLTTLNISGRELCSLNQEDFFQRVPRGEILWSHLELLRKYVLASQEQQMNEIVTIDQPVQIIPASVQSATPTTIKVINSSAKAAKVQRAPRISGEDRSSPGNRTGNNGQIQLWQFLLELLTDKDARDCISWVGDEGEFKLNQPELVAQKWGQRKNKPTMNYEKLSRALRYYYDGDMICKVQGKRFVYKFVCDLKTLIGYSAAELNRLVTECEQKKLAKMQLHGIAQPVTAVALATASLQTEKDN
Summary of the method: as §1

[4] = target: T4, ERG (Homo sapiens, UniProt P11308 1-479)
T4 sequence: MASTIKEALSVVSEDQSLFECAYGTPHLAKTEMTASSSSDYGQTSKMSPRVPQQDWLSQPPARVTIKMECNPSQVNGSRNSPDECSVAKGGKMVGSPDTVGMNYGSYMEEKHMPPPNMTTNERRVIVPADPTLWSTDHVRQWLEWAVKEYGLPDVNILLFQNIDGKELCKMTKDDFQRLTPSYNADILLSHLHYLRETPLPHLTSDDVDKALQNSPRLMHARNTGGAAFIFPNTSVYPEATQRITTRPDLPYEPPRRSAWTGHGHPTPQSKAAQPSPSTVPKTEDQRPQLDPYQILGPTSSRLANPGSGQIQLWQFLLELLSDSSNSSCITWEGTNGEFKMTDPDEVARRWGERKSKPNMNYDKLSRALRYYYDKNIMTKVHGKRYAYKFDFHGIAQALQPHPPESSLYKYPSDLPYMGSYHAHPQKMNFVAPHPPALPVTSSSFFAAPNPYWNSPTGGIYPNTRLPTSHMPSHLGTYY
Summary of the method: as §1

[5] = target: ELF1 (Homo sapiens, UniProt P32519 1-619)
Summary of the method: as §1

[6] = target: T5, EHF (Homo sapiens, UniProt Q9NZC4 1-300)
T5 sequence: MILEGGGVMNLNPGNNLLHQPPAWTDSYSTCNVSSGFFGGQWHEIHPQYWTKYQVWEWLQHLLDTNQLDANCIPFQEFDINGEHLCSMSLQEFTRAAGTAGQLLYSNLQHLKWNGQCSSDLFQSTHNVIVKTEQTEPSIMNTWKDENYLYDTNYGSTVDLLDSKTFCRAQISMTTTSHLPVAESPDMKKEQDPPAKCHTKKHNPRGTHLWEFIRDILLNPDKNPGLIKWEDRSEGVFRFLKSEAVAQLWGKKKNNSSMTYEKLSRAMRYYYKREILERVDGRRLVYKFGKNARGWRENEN
Summary of the method: as §1

[7] = target: SPI1 (Homo sapiens, UniProt P17947 1-270)
Summary of the method: as §1

[8] = target: SPIB (Homo sapiens, UniProt Q01892 1-262)
Summary of the method: as §1

[9] = target: T6, ELK3 (Homo sapiens, UniProt P41970 1-407)
T6 sequence: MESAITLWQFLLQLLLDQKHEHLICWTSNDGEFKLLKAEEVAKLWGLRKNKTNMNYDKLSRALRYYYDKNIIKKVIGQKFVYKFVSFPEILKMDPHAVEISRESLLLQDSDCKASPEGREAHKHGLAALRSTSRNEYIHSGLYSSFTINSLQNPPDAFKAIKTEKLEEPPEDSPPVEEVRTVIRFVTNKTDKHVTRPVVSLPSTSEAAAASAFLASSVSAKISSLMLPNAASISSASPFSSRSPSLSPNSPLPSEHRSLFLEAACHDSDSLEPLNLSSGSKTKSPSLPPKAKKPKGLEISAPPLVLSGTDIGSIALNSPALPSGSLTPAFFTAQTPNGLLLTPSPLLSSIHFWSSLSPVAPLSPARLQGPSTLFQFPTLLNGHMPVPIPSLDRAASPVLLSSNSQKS
Summary of the method: as §1

Chain of SPIB (Q01892 whole entry): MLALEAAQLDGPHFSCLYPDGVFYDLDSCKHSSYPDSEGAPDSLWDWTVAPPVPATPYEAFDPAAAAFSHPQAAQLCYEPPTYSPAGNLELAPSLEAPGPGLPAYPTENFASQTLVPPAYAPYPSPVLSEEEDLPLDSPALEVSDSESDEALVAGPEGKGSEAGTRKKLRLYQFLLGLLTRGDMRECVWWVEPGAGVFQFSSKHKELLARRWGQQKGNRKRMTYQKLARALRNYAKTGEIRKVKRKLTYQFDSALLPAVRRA
Chain of ELF1 (P32519 whole entry): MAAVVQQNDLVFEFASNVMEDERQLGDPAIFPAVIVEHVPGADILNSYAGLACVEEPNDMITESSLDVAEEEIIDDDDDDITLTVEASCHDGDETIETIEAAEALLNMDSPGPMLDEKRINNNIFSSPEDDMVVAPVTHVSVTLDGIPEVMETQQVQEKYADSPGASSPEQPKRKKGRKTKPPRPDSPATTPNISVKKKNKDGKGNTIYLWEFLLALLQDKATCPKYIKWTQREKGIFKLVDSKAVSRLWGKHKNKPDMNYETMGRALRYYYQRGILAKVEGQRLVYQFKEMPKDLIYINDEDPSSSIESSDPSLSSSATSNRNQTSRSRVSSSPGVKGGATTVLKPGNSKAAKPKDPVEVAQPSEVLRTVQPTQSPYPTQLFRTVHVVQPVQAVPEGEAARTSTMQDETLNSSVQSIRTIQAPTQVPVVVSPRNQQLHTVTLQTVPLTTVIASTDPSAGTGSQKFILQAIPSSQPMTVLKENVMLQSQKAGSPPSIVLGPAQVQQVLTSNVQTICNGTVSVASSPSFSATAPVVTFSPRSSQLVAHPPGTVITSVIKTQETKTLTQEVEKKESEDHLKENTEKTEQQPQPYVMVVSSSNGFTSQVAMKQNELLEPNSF

Sequence	binding signal [1]	binding signal [2]	binding signal [3]	binding signal [4]	binding signal [5]	binding signal [6]	binding signal [7]	binding signal [8]	binding signal [9]
TGCTAT	1.42 fold enrichment (6-mer frequency, TF over GST control)	1.36 fold enrichment (6-mer frequency, TF over GST control)	1.47 fold enrichment (6-mer frequency, TF over GST control)	1.41 fold enrichment (6-mer frequency, TF over GST control)	1.46 fold enrichment (6-mer frequency, TF over GST control)	1.49 fold enrichment (6-mer frequency, TF over GST control)	1.33 fold enrichment (6-mer frequency, TF over GST control)	1.47 fold enrichment (6-mer frequency, TF over GST control)	1.63 fold enrichment (6-mer frequency, TF over GST control)
TCTGCA	1.42 fold enrichment (6-mer frequency, TF over GST control)	1.4 fold enrichment (6-mer frequency, TF over GST control)	1.31 fold enrichment (6-mer frequency, TF over GST control)	1.25 fold enrichment (6-mer frequency, TF over GST control)	1.3 fold enrichment (6-mer frequency, TF over GST control)	1.27 fold enrichment (6-mer frequency, TF over GST control)	1.33 fold enrichment (6-mer frequency, TF over GST control)	1.41 fold enrichment (6-mer frequency, TF over GST control)	1.48 fold enrichment (6-mer frequency, TF over GST control)
CTGCAT	1.42 fold enrichment (6-mer frequency, TF over GST control)	1.51 fold enrichment (6-mer frequency, TF over GST control)	1.41 fold enrichment (6-mer frequency, TF over GST control)	1.41 fold enrichment (6-mer frequency, TF over GST control)	1.47 fold enrichment (6-mer frequency, TF over GST control)	1.47 fold enrichment (6-mer frequency, TF over GST control)	1.42 fold enrichment (6-mer frequency, TF over GST control)	1.65 fold enrichment (6-mer frequency, TF over GST control)	1.39 fold enrichment (6-mer frequency, TF over GST control)
TCCTCG	1.6 fold enrichment (6-mer frequency, TF over GST control)	1.33 fold enrichment (6-mer frequency, TF over GST control)	1.47 fold enrichment (6-mer frequency, TF over GST control)	1.42 fold enrichment (6-mer frequency, TF over GST control)	1.47 fold enrichment (6-mer frequency, TF over GST control)	1.56 fold enrichment (6-mer frequency, TF over GST control)	1.46 fold enrichment (6-mer frequency, TF over GST control)	1.32 fold enrichment (6-mer frequency, TF over GST control)	1.49 fold enrichment (6-mer frequency, TF over GST control)
AACTCT	1.32 fold enrichment (6-mer frequency, TF over GST control)	1.37 fold enrichment (6-mer frequency, TF over GST control)	1.31 fold enrichment (6-mer frequency, TF over GST control)	1.33 fold enrichment (6-mer frequency, TF over GST control)	1.5 fold enrichment (6-mer frequency, TF over GST control)	1.33 fold enrichment (6-mer frequency, TF over GST control)	1.28 fold enrichment (6-mer frequency, TF over GST control)	1.28 fold enrichment (6-mer frequency, TF over GST control)	1.26 fold enrichment (6-mer frequency, TF over GST control)
ATATCA	1.23 fold enrichment (6-mer frequency, TF over GST control)	1.24 fold enrichment (6-mer frequency, TF over GST control)	1.22 fold enrichment (6-mer frequency, TF over GST control)	1.14 fold enrichment (6-mer frequency, TF over GST control)	1.2 fold enrichment (6-mer frequency, TF over GST control)	1.15 fold enrichment (6-mer frequency, TF over GST control)	1.13 fold enrichment (6-mer frequency, TF over GST control)	1.14 fold enrichment (6-mer frequency, TF over GST control)	1.11 fold enrichment (6-mer frequency, TF over GST control)
CTATGG	1.25 fold enrichment (6-mer frequency, TF over GST control)	1.14 fold enrichment (6-mer frequency, TF over GST control)	1.21 fold enrichment (6-mer frequency, TF over GST control)	1.15 fold enrichment (6-mer frequency, TF over GST control)	1.19 fold enrichment (6-mer frequency, TF over GST control)	1.3 fold enrichment (6-mer frequency, TF over GST control)	1.17 fold enrichment (6-mer frequency, TF over GST control)	1.19 fold enrichment (6-mer frequency, TF over GST control)	1.2 fold enrichment (6-mer frequency, TF over GST control)
TACCTA	1.32 fold enrichment (6-mer frequency, TF over GST control)	1.26 fold enrichment (6-mer frequency, TF over GST control)	1.24 fold enrichment (6-mer frequency, TF over GST control)	1.13 fold enrichment (6-mer frequency, TF over GST control)	1.34 fold enrichment (6-mer frequency, TF over GST control)	1.22 fold enrichment (6-mer frequency, TF over GST control)	1.28 fold enrichment (6-mer frequency, TF over GST control)	1.22 fold enrichment (6-mer frequency, TF over GST control)	1.23 fold enrichment (6-mer frequency, TF over GST control)
